SW480 rereplic: inducers of DNA re-replication in SW480 colon cancer cells | SW480 DNA re-replication, Hoechst DNA content imaging, 48 h | Potency, µM (series often up to 46.1 µM), without a hit: at the top dose re-replication activation, most hits filed as activators | 340,000 tested, 1.8% active | AID 624297; note: % of control where 0% means no effect; nearly all actives have a fitted effect of over 55% in size
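DNA re-replication was detected as more nuclei of elevated Hoechst intensity after 48 hr exposure to compound (23 nL pinned per well of 250 cells).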
RORgamma inh: inhibitors of mouse ROR gamma transcriptional activity; P51450; Drosophila S2 Gal4-RORgamma UAS-luciferase reporter, 20 h; Potency, µM (highest dose often 53.6 µM), inactives show top-dose activity change, negative = inhibition, most hits filed as inhibitors; AID 2551; 310,000 tested, 5.4% active; note: % is set by controls: 0 for no effect and ±100 for the full control effect; nearly all actives have a fitted effect of over 60% in size
Target sequence (P51450 whole entry, looked up, the tested form may be a part): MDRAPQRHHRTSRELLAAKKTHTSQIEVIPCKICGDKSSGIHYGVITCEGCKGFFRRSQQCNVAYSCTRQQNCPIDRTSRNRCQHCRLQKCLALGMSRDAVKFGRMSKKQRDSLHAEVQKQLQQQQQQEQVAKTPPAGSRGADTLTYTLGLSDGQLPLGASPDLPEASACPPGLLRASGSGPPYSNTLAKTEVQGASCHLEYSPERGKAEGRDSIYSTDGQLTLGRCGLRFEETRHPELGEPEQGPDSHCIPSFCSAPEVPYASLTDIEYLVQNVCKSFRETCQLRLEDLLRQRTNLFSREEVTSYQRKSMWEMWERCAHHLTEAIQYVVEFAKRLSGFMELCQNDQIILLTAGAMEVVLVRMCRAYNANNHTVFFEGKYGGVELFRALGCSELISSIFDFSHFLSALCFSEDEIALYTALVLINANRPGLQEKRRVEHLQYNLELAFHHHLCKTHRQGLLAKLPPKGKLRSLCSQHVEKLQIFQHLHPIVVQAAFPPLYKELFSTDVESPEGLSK
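Stable Schneider cell line, Gal4 DNA-binding domain fused to ROR gamma, UAS-luciferase. Cmpd 1 hr RT → CuSO4 700 uM final → 20 hr RT → luciferase reagent 10 min → luminescence.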
VP16 counter: Gal4-VP16 reporter inhibition counter-screen; Drosophila S2 Gal4-VP16 UAS-luciferase, luminescence, 20 h; 310,000 tested, 3.5% active; AID 2546; Potency, µM (highest dose often 53.6 µM), without a hit: at the top dose activity, negative = inhibition, actives largely listed as inhibitors;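 note: Gal4-VP16 expression switched on by copper sulfate through the metallothionein promoter; % is set by controls: 0 for no effect and ±100 for the full control effect; nearly all actives have a fitted effect of over 50% in size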
KB-3-1 tox: kills parental KB-3-1 adenocarcinoma cells; KB-3-1 viability, CellTiter-Glo ATP luminescence, 72 h; Potency, µM (series often up to 46.1 µM), usual class: cytotoxic; 400,000 tested, 1.4% active; AID 1347075; note: % is set by controls: 0 for no effect and ±100 for the full control effect; nearly all actives have a fitted effect of over 60% in size
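Multi-concentration cytotoxicity screen in KB-3-1 cells grown in DMEM lacking phenol red with 10% FBS. After 72 h at 37 °C with compound, ATP-dependent luminescence was recorded.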
KB-V1 cytotox: KB-V1 MDR subline cytotoxicity; KB-V1 MDR cells viability, CellTiter-Glo, 72 h; Potency, µM (titrated, usually from 46.1 µM), most hits filed as cytotoxic; 400,000 tested, 3.4% active; note: % is set by controls: 0 for no effect and ±100 for the full control effect; nearly all actives have a fitted effect of over 60% in size
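Drug-selected KB-V1 cells, grown in DMEM lacking phenol red with 10% FBS, receive compound titrations; after three days at 37 degrees C, surviving cell ATP is quantified by CellTiter-Glo luminescence and responses normalized and curve-fitted.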
MCF10A rerep: DNA re-replication induction in MCF 10a cells; AID 624296; Potency, µM (series often up to 46.1 µM), without a hit: at the top dose activity, positive = re-replication, hits mostly activators; 350,000 tested, 2.9% active; MCF 10A DNA re-replication, Hoechst nuclear intensity, 48 h; note: % of control where 0% means no effect; nearly all actives have a fitted effect of over 50% in size
* marks the source's active call; other numbers are inactive results; i = inactive; ? = inconclusive; / = no result given; [ ] = another dose, or the depositor's remark. Most compounds without a hit are left out; they make up all but 10% or so of the library. Calls come from the whole dose curve; as a rule, active = well fitted curve in the direction sought with a large enough effect; inconclusive = small, poorly fitted or top-dose-only effect, or another doubt; inactive = no such curve, though single readings can be large; an effect the other way counts as inactive or inconclusive. Potency is the fitted concentration of half-maximal effect.

SMILES	SW480 rereplic	RORgamma inh	VP16 counter	KB-3-1 tox	KB-V1 cytotox	MCF10A rerep
COc1ccc(N2C(=O)C(Cl)=C(N3CCOCC3)C2=O)cc1	9.7%	-12.9%	-22.5%	i	i	-7.5%
CCOC(=O)Cc1ccc(NC(=O)c2ccc(C(C)(C)C)cc2)cc1	-19.2%	0.199µM*	?	?	?	1.7%[9.22 µM]
CC(c1ccccc1)c1nnc(NC(=O)c2ccc3c(c2)OCO3)s1 (stereo not given)	14.6µM*	?	0.9%	?	14.6µM*	?
COc1ccc(OC)c(CN2C(=O)c3ccccc3C2c2nnnn2Cc2ccccc2)c1 (stereo not given)	/	/	/	i	?	/
O=C(N/N=C/C=C\c1ccccc1[N+](=O)[O-])c1ccncc1	2.7%	10µM*	?	i	i	-2.6%
O=C(O)c1ccc(S(=O)(=O)/N=C2\C=C(Nc3ccccc3F)C(=O)c3ccccc32)cc1	6.51µM*	?	?	?	?	1.46µM*
CC1CCCC(C)N1c1ccc(S(=O)(=O)N2CCOCC2)cc1Cl (stereo not given)	?	22.9%	9.2%	i	?	8.2µM*
COc1cc(/C=C(\C#N)c2nc3ccccc3[nH]2)ccc1OC(=O)c1ccco1	8.8%	39.2%	?	i	?	?
COc1ccc(Cl)cc1NC(=O)CSc1nc2sccc2c(=O)[nH]1	-4.7%	20.0%	-6.9%	i	i	20.6µM*
CCOC(=O)Cn1c(-c2cccnc2Cl)nc2cc(Cl)c(Cl)cc21	-9.5%	21.7%	-0.2%	i	20.6µM*	6.4%
COc1ccc(CCNC(=O)C2CCCN(c3nc(C)cc(C)n3)C2)cc1 (stereo not given)	-13.0%	21.7%	7.0%	i	i	4.9%
CCOc1cc(/C=C(/C#N)c2nc3ccccc3[nH]2)ccc1OCc1ccc(C(=O)O)o1	-1.6%	28.5%	-2.5%	?	i	25.8%
Cc1ccccc1NC(=O)C1CC(=O)N(c2ccc3c4c(cccc24)CC3)C1 (stereo not given)	2.0%	18.4%	7.2%	i	i	-3.3%
O=C(COc1ccc(/C=C\[N+](=O)[O-])cc1)N1CCOCC1	-0.6%	18.1%	0.9%	i	i	0.5%
COc1ccc(S(=O)(=O)N(C)CC(=O)Nc2ccc(C)cc2)cc1OC	-11.0%	2.9%	-3.1%	i	?	-18.0%[9.22 µM]
CCC(Cc1ccccc1)NC(=O)Cn1ncc2c3ccccc3n(Cc3ccccc3)c2c1=O (stereo not given)	/	/	/	i	i	/
Cc1cc(C)c2c(N)c(C(=O)c3ccc(Br)cc3)oc2n1	2.59µM*	-3.5%	-5.3%	i	i	23.1µM*
CCOc1ccc2nc(NC(=O)c3nc(SCc4ccccc4F)ncc3Cl)sc2c1	/	/	/	i	i	/
COc1ccc(S(=O)(=O)N(C)C)cc1NC(=O)Cc1c[nH]c2ccccc12	3.66µM*	8.8%	2.6%	i	i	3.6%
Cc1ccc(NC(=S)Nc2cc(-c3ccccc3)[nH]n2)cc1Cl	4.3%	0.794µM*	2.24µM*	i	i	10.6%
O=C(NC(c1ccccc1)c1ccccc1)C1(c2cccs2)CCOCC1	-0.1%	15.0%	-6.2%	i	5.17µM*	-0.1%
CS(=O)(=O)N1CCCCC1c1cc(C(=O)NCc2ccc(Cl)c(Cl)c2)no1 (stereo not given)	/	/	/	i	i	/
O=C(O)c1ccc2c(c1)C(=O)N([C@@H](Cc1ccc(O)cc1)C(=O)O)C2=O	/	2µM*	6.31µM*	/	/	/
O=C(/C=C/c1cccs1)Nc1cccc([S+](=O)([O-])Nc2ccccc2F)c1	/	/	/	i	i	/
COc1ccccc1NC(=O)CSc1nnc(-c2ccoc2C)o1	-13.5%	/	/	11.6µM*	?	-5.6%
SMILES	SW480 rereplic	RORgamma inh	VP16 counter	KB-3-1 tox	KB-V1 cytotox	MCF10A rerep
COc1ccc(NC(=O)CN(c2ccc(C)cc2)S(=O)(=O)c2c(C)nn(C)c2C)cc1OC	-0.1%	15.8µM*	?	?	13µM*	4.4%
O=C(c1cc(COc2ccc3ncccc3c2)on1)N1CCC(O)CC1	-6.0%	?	3.6%	?	i	-1.9%
O=C(CCN1CCCC1=O)NC1CCCc2c1cnn2-c1ccccc1F (stereo not given)	1.4%	3.6%	-7.9%	i	i	-3.1%
CCn1cc(C2=NC(C(C)C)CO2)c2ccccc21 (stereo not given)	3.1%	10µM*	?	i	i	-5.0%
O=C(Cn1ncc2ccsc2c1=O)N1CCN(c2ccc(Cl)cc2)CC1	/	/	/	?	20.6µM*	/
C=CCc1cccc(C=Nc2ccc(Br)cc2)c1O	3.2%	5.3%	-18.2%	i	i	-2.4%
CC1=C(/C=C/C(C)=C/C=C/C(C)=C/C=C/C=C(C)/C=C/C=C(C)/C=C/C2=C(C)C(=O)C(O)CC2(C)C)C(C)(C)CC(O)C1=O (stereo not given)	/	-3.0%	-0.9%	/	/	/
CC1(C(=O)NCc2ccco2)Cc2c(-c3cccc(C(N)=O)c3)ccnc2O1 (stereo not given)	/	/	/	10.3µM*	i	/
COc1ccc2c(-c3ccccc3)cc(N3CCOCC3)nc2c1	1.1%	8.0%	0.1%	i	i	20.6µM*
COc1cccc(NC(=S)N(CCCN2CCOCC2)C(C)c2cc3ccccc3o2)c1 (stereo not given)	-15.7%	11.2µM*	?	i	?	3.8%
O=S1(=O)CCN2C(=N1)Sc1c2ccc2c1CCCC2	-19.6%	11.0%	-8.2%	i	4.61µM*	-9.7%
O=C1CSc2ccc(C(=O)N3CCCCC3)cc2N1	/	/	/	i	i	/
O=C(Oc1ccc(Cl)c2cccnc12)C12CC3CC(CC(C3)C1)C2	-5.7%	2.24µM*	3.16µM*	i	i	18.4µM*
Cc1cc(S(=O)(=O)N2CCN(c3ccccc3F)CC2)ccc1-n1cnnn1	0.6%	?	-23.2%	?	20.6µM*	8.4%
O=c1c(O[C@@H]2O[C@H](CO)[C@H](O)[C@H](O)[C@H]2O)c(-c2ccc(O)c(O)c2)oc2cc(O)cc(O)c12	/	15.4%	-14.3%	/	/	/
O=C(N/C(=C\c1cccc([N+](=O)[O-])c1)C(=O)N(CCO)CCO)c1ccco1	2.5%	22.5%	6.9%	i	i	1.6%
OCCCN=C1CCCc2c1[nH]c1ccc(Cl)cc21	-2.1%	-2.6%	-0.9%	9.2µM*	1.46µM*	?
c1ccc(-c2nccc3ccccc23)cc1	-15.2%	/	/	i	i	-10.8%
O=C(Nc1nnc(-c2ccc(Br)cc2)o1)C1=COCCO1	0.5%	/	/	i	?	11.3%
